Consider 50 molecules from PubChem BioAssay AID588850 (Sanford-Burnham Center for Chemical Genomics, 2011).

Structures are written as SMILES. In all, about 360,000 compounds went through this assay and about 3,100 (0.86%) were called active. The sample as a whole holds a higher share of actives than the screen did. Unmarked numbers belong to inactive results.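 Rule for the calls: active = at least 50% inhibition at 5 µM, scaled per plate between neutral and stimulator controls; inactive = the rest.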

The test can be described thus: inhibitors of PAF-induced NF-kB signaling, primary screen, cell-based, GFP fluorescence, uHTS (AID 588850).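 Note: PAF is a Pseudomonas aeruginosa culture filtrate used as stimulus; plate controls were PAF-stimulated DMSO wells for no effect and unstimulated DMSO wells for full effect.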 Particulars: KKLEB NF-kB-GFP reporter, GFP fluorescence overnight, at 5 µM, stronger effect = higher value.
For `COC1C(O)C(C)OC(OC2CCC3(C=O)C(CCC4C3CCC3(C)C(C5=CC(=O)OC5)CCC43O)C2)C1O` (stereo not given), the inhibition (in general, the relative decrease from the control value, in per cent) was 91.1% (active).

On to `CC=C(C)C(=O)OC1CCN2CC=C(COC(=O)C(O)(C(C)OC)C(C)(C)O)C12` (stereo not given), for which the inhibition was 1.6%.

As for `O=c1c2ccccc2[nH]c(=S)n1-c1cccc(Cl)c1`, the inhibition is -27.2%.

In the case of `c1cncc(CNC2=NCCC2)c1`, the inhibition was 13.7%.

In the case of `CN1CCc2cc3c(cc2[C@H]1[C@@H]1OC(=O)c2c1ccc1c2OCO1)OCO3`, the inhibition is 15.1%.

Take `O=C(CCN1CCCCC1)NCC(=O)Nc1ccc(Br)cc1C(=O)c1ccccc1`: the inhibition was -1.9%.

Take `CC[N+](CC)(CC)CCCCCCCCCC[N+](CC)(CC)CC`: the inhibition is 9.5%.

For the molecule `CC(C)Oc1cccc(C(=O)C2CCCN(C3CCOCC3)C2)c1` (stereo not given), the inhibition is -10.1%.

For the molecule `CC(=O)OC1C2(CC3N4C(=O)C5(CO)SSC4(CC31O)C(=O)N5C)OC(C)C(C)(C)C2=O` (stereo not given), the inhibition was 88.5% (active).

For `O=C1NC(=O)C(Cc2ccccc2)C(=O)N1`, the inhibition is -11%.

On to `CN(C)CC1Oc2ccccc2OC1(O)c1ccccc1` (stereo not given), for which the inhibition was 75.7% (active).

On to `CSCCC(c1nnnn1C(C)(C)C)N1CCC(n2c(=O)[nH]c3ccccc32)CC1` (stereo not given), for which the inhibition was -10.2%.

As for `Cc1ccc(-c2nn(CCC#N)cc2C(=O)O)cc1C`, the inhibition is 13.3%.

In the case of `O=C(CCC(=O)N1C[C@H]2C[C@@H](C1)c1cccc(=O)n1C2)NCc1ccccc1C(F)(F)F`, the inhibition is -6.7%.

As for `CC1=C2C(=O)C3C(CC=C4CC(OC5OC(O)C(O)C(O)C5CO)CCC43C)C2CCC12OC1CC(C)CNC1C2C` (stereo not given), the inhibition was 7.6%.

For the molecule `C=CCN1C(=O)C2(C(C(=O)OCC)=C(N)Oc3c2c(=O)oc2ccccc32)c2ccccc21` (stereo not given), the inhibition was -5.7%.

With `O=c1[nH]c2ccccc2n1C1CCN(C(c2ccnc3ccccc23)c2nnnn2Cc2ccccc2)CC1` (stereo not given), the inhibition was 39.9%.

As to `Cc1nn(-c2ccccc2)c(C)c1NC(=O)COC(=O)Cc1ccccc1`, the inhibition was 5.1%.

As for `CCOP(=O)(OCC)C(NC(=O)NC)C(N)=O` (stereo not given), the inhibition is -12.3%.

Turning to `COC(=O)COc1cc(C)cc2oc(=O)c3c(c12)CCCC3`, the inhibition was 5.1%.

Consider `CC(=CCOc1ccc2ccc(=O)oc2c1)C1=CC(=O)C(C)(C)O1`, for which the inhibition was 75.5% (active).

On to `CN(C)CCCN=Cc1c(O)n(Cc2ccco2)c(=O)[nH]c1=O`, for which the inhibition is 13.6%.

For the molecule `CC1=C(C(=O)Nc2ccccc2)SCCO1`, the inhibition was -0.6%.

As for `O=c1[nH]c2ccccc2n1C1CCN(C(c2ccccc2)c2nnnn2Cc2ccccc2)CC1` (stereo not given), the inhibition was 85.1% (active).

For the molecule `Cc1cccc(NC(=O)OC2CN3CCC2CC3)c1` (stereo not given), the inhibition is 9%.

On to `CCOC(=O)CC1=C(C(=O)OCC)C2(C(=O)N1)C(C(=O)OC)=C(N)Oc1ccccc12` (stereo not given), for which the inhibition was -14%.

Take `CC(C)(C)c1ccc(OC(=O)N2CCCCC2)cc1`: the inhibition is 16%.

On to `C[C@]12CC[C@H](O)C[C@H]1CC[C@@H]1C2CC[C@]2(C)[C@@H](C3=CC(=O)OC3)[C@@H](O)C[C@]12O` (stereo not given in full), for which the inhibition is 53.2% (active).

With `COC(=O)C1=C(c2ccccc2)C[C@@H]2CC[C@H]1N2C(=O)N1CCCCC1`, the inhibition is -2.3%.

With `CN(C)S(=O)(=O)c1cc(C(=O)N2CCC(C(=O)O)(c3ccccc3)CC2)ccc1Cl`, the inhibition is 7.2%.

Regarding `N=c1ccccn1Cc1ccccc1`, the inhibition was 14.3%.

Regarding `CCC(C)(O)C(=O)OC1C(=O)OC2CC3C(C)=CC(=O)C(O)C3(C)C3C4(O)OCC23C1C(C)C4O` (stereo not given), the inhibition is 91.3% (active).

Turning to `COc1c(O)ccc2c1-c1c3c(cc4c1C(C2)N(C)CC4)OCO3` (stereo not given), the inhibition was -18.7%.

Take `CCOP(=S)(OCC)SCOC(=O)NCC(=O)OC`: the inhibition was -6.4%.

For the molecule `COC(=O)C1=C(c2cccc(OCc3ccccc3)c2)C[C@@H]2CC[C@H]1N2C(=O)NCc1ccc(Br)cc1`, the inhibition was 6.2%.

As for `CC1(C)C(c2ccccc2)=NC(c2cccnc2)=[N+]1[O-]`, the inhibition is 7.5%.

With `COC(=O)C1=C(c2ccccc2OCc2ccccc2)C[C@@H]2CC[C@H]1N2C(=O)NCc1ccc(OC)cc1`, the inhibition is -7.5%.

Regarding `CC(CC(C#N)(c1ccccc1)c1ccccc1)N1CCCCC1` (stereo not given), the inhibition is 7.8%.

As to `CCOC(=O)C1(Cc2ccc(Cl)cc2)CCN(C(C)CCn2cccn2)CC1` (stereo not given), the inhibition is 29.4%.

With `CC12CCC(O)CC1CCC1C2CCC2(C)C(C(=O)CC(O)C(F)(F)F)CCC12` (stereo not given), the inhibition is 9.6%.

As for `CN(C)C(=O)Oc1ccc(NC(=O)N2CCOCC2)cc1`, the inhibition was -9.2%.

Turning to `O=C1NC(=O)N(CCc2ccc(F)cc2)C(=O)/C1=C/C=C/c1ccccc1`, the inhibition was 101% (active).

Take `CCC1(C)CC(CCNCc2ccc(N(C)C)cc2)(c2ccc(F)cc2)CCO1` (stereo not given): the inhibition is 22.8%.

On to `CN(C)CC1CCCCC1=O` (stereo not given), for which the inhibition was 6%.

As for `COc1cccc(C(c2nnnn2-c2ccc3c(c2)OCCO3)N2CCC3(CC2)C(=O)NCN3c2ccccc2)c1OC` (stereo not given), the inhibition is -0.8%.

With `Cc1cc(C)c2c(c1)NP(=S)(c1ccccc1)N2` (stereo not given), the inhibition is 24.3%.

As for `CCOC(=O)c1cccc(C2=C(CNC(=O)c3ccncc3)[C@H]3CC[C@@H](C2)N3Cc2ccccc2)c1`, the inhibition was 2.6%.

For `CCCCCCCCCCCCn1ccc(=N)cc1`, the inhibition is 61.8% (active).

On to `COc1ccc(-n2nnnc2C(c2cccc3ccccc23)N2CCC(n3c(=O)[nH]c4ccccc43)CC2)cc1` (stereo not given), for which the inhibition is 53.2% (active).

On to `O=C1NCN(c2ccccc2)C12CCN(C(c1cccs1)c1nnnn1C1CCCCC1)CC2` (stereo not given), for which the inhibition was -6.5%.
